Measurements taken from PMC5700166.
Substitutions are numbered along the chain they refer to.

Assays:
Experiment in all cases: protein-binding microarray (PBM); PBM: ~300 nM protein, 6 mM HEPES pH 7.8, 80 mM KCl, 0.5 mM EDTA, 0.5 mM EGTA, 6% glycerol, 35 ng/ul poly-dIdC, 1% milk, 1 h, room temperature; Ap Aiptasia and Nv Nematostella (sea anemones) / Co Capsaspora / Aq Amphimedon (sponge) / Dm Drosophila / Hu human; RHD is the Rel homology domain; high values mean tight binding
Conditions in all cases: dsDNA, one strand shown
GST-Ap-NF-kB RHD = molecular target: T1, GST-Ap-NF-kB RHD (Exaiptasia pallida (Aiptasia), UniProt A0A913YAJ5 2-422)
T1 sequence: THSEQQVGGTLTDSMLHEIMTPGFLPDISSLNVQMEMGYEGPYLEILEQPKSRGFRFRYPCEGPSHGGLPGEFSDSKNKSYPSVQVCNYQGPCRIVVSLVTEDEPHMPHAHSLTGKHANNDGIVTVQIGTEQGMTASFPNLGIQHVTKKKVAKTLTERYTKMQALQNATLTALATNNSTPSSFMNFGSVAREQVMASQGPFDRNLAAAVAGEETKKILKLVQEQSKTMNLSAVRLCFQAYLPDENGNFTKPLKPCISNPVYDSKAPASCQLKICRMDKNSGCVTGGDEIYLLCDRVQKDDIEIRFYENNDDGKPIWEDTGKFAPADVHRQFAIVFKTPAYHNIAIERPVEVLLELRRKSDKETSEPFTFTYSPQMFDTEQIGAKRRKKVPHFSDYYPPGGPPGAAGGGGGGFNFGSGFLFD

GST-Co-NF-kB = molecular target: T2, GST-Co-NF-kB (Capsaspora owczarzaki, UniProt F1ARL5 200-546)
T2 sequence: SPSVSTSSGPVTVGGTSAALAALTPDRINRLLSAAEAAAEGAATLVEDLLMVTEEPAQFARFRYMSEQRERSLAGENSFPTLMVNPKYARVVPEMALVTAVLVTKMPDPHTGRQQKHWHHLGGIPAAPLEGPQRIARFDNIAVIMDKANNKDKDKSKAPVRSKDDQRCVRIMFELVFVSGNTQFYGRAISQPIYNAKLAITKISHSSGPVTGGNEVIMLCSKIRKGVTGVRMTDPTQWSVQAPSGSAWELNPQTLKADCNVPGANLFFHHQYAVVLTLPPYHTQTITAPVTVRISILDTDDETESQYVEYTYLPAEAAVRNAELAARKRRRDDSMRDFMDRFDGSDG

GST-Dm-Relish = molecular target: T3, GST-Dm-Relish (Drosophila melanogaster, UniProt Q94527 99-473)
T3 sequence: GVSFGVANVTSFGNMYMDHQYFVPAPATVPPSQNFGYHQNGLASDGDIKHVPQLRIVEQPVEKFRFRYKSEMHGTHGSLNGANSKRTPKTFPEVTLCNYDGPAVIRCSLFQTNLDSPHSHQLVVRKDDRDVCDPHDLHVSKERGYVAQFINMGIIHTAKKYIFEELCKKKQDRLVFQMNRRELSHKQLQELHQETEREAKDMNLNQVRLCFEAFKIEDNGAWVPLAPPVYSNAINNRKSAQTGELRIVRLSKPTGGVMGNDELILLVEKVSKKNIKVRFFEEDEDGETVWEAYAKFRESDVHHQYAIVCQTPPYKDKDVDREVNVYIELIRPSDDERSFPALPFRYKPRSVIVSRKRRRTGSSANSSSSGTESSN

GST-Aq-NF-kB = molecular target: T4, GST-Aq-NF-kB (Amphimedon queenslandica, UniProt A9Y5G7 2-389)
T4 sequence: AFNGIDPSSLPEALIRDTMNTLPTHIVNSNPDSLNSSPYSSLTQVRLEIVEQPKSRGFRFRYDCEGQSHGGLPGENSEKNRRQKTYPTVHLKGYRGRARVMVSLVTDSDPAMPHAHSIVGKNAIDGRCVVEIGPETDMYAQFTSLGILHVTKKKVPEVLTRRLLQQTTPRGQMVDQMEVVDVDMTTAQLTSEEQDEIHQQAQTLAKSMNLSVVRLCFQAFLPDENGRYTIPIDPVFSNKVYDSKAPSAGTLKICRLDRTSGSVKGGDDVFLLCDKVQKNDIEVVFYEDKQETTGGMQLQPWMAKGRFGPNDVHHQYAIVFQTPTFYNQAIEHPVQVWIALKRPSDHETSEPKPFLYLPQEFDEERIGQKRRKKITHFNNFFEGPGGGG

[1] = molecular target: T5, GST-Nv-NF-kB (Ser allele) (Nematostella vectensis, UniProt A7UNT2 2-411)
T5 sequence: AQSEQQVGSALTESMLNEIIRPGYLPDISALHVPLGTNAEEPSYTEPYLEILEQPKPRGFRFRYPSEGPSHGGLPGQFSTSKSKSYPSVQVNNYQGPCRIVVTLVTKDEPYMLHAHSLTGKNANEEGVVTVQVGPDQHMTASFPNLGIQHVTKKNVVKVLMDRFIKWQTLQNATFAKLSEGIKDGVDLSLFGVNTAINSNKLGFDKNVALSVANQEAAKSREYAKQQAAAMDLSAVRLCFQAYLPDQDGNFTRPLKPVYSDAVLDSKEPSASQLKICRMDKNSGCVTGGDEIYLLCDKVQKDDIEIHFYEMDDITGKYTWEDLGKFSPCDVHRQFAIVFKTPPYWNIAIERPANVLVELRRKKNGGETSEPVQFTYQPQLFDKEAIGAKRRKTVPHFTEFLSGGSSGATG

[2] = molecular target: T6, GST-Nv-NF-kB (Cys allele) (Nematostella vectensis, UniProt E5G601 2-411)
T6 sequence: T5 sequence with R21Q, S66C, N207S, Q215E, A217V, K225E, E268A, E399D

Sequence | binding signal (GST-Ap-NF-kB RHD) [z-score] | binding signal (GST-Co-NF-kB) [z-score] | binding signal (GST-Dm-Relish) [z-score] | binding signal (GST-Aq-NF-kB) [z-score] | binding signal [1] [z-score] | binding signal [2] [z-score]
CCGATTAACATCAGGCAACCCCATGATGTTAATCGGGTCTTGATTCGCTTGACGCTGCTG | 1.67 | 1.23 | 2.62 | 1.4 | – | –
CCGATTAACATCACTCCCCCCCCTGATGTTAATCGGGTCTTGATTCGCTTGACGCTGCTG | 5.73 | 6.72 | 4.43 | 4.65 | – | –
CCGATTAACATCAGGGGGGGGGATGATGTTAATCGGGTCTTGATTCGCTTGACGCTGCTG | 6.37 | 7.03 | 5.78 | 5.02 | – | –
CCGATTAACATCACGGTACGGGGTGATGTTAATCGGGTCTTGATTCGCTTGACGCTGCTG | 2.02 | 2.2 | 1.48 | 1.51 | – | –
CCGATTAACATCAATACCCCCCCTGATGTTAATCGGGTCTTGATTCGCTTGACGCTGCTG | 6.7 | 6.7 | 5.66 | 4.66 | – | –
CCGATTAACATCACGGATATCCCTGATGTTAATCGGGTCTTGATTCGCTTGACGCTGCTG | 1.57 | 1.15 | 2.04 | 2.76 | – | –
CCGATTAACATCAAGGGGGGGAGTGATGTTAATCGGGTCTTGATTCGCTTGACGCTGCTG | 4.51 | 7.82 | 3.56 | 4.43 | – | –
CCGATTAACATCATAAGGGGTGTTGATGTTAATCGGGTCTTGATTCGCTTGACGCTGCTG | 2.3 | 1.09 | – | 1.91 | – | –
CCGATTAACATCACCCCCCCTGATGATGTTAATCGGGTCTTGATTCGCTTGACGCTGCTG | 4.83 | 5.83 | 4.63 | 4.51 | 3.09 | –
CCGATTAACATCAAGCCCCCCCTTGATGTTAATCGGGTCTTGATTCGCTTGACGCTGCTG | 4.63 | 3.04 | 4.77 | 4.92 | 4.35 | –
CCGATTAACATCAGGGCTTCCCATGATGTTAATCGGGTCTTGATTCGCTTGACGCTGCTG | 1.44 | 1.01 | 8.36 | 3.5 | – | –
CCGATTAACATCACCGGAATTTCTGATGTTAATCGGGTCTTGATTCGCTTGACGCTGCTG | 1.27 | – | 1.58 | 2.45 | – | –
CCGATTAACATCAGGGATTAACATGATGTTAATCGGGTCTTGATTCGCTTGACGCTGCTG | 1.77 | – | 4.89 | 1.83 | – | –
CCGATTAACATCAGTAGTGGGGCTGATGTTAATCGGGTCTTGATTCGCTTGACGCTGCTG | – | – | – | 1.72 | – | 1.01
CCGATTAACATCAGGGGTGCCCATGATGTTAATCGGGTCTTGATTCGCTTGACGCTGCTG | 1.69 | – | 3.52 | 1.5 | – | –
CCGATTAACATCAGGAATGCCCATGATGTTAATCGGGTCTTGATTCGCTTGACGCTGCTG | 1.27 | – | 1.49 | 1.96 | – | –
CCGATTAACATCACGGCAACCCCTGATGTTAATCGGGTCTTGATTCGCTTGACGCTGCTG | 1.78 | – | 1.46 | 2.35 | – | –
CCGATTAACATCACGGAGATCCCTGATGTTAATCGGGTCTTGATTCGCTTGACGCTGCTG | 1.39 | – | 4.73 | 3.81 | – | –

Sequence | binding signal (GST-Ap-NF-kB RHD) [z-score] | binding signal (GST-Co-NF-kB) [z-score] | binding signal (GST-Dm-Relish) [z-score] | binding signal (GST-Aq-NF-kB) [z-score] | binding signal [1] [z-score] | binding signal [2] [z-score]
CCGATTAACATCAGGGCATTCCATGATGTTAATCGGGTCTTGATTCGCTTGACGCTGCTG | 1.14 | – | 1.84 | 2.1 | – | –
CCGATTAACATCATTTATCCCGGTGATGTTAATCGGGTCTTGATTCGCTTGACGCTGCTG | 1.16 | 2.85 | 1.77 | 1.14 | – | –
CCGATTAACATCAGGAATTCCTATGATGTTAATCGGGTCTTGATTCGCTTGACGCTGCTG | 1.1 | – | 3.7 | 2.07 | – | –
CCGATTAACATCAAGGAAAGCCCTGATGTTAATCGGGTCTTGATTCGCTTGACGCTGCTG | 1.19 | – | 3.3 | 3.45 | – | –
CCGATTAACATCAGGAATATTCCTGATGTTAATCGGGTCTTGATTCGCTTGACGCTGCTG | – | – | – | 1.34 | – | 1.22
CCGATTAACATCACGGGATGTCCTGATGTTAATCGGGTCTTGATTCGCTTGACGCTGCTG | 1.47 | – | 3.42 | 3.06 | – | –
CCGATTAACATCAAGAAATTTCCTGATGTTAATCGGGTCTTGATTCGCTTGACGCTGCTG | – | – | – | 2.06 | – | 1.11
CCGATTAACATCACGGGATCTCCTGATGTTAATCGGGTCTTGATTCGCTTGACGCTGCTG | 2.16 | – | 4.06 | 3.77 | – | –
CCGATTAACATCAGGAGGTTCCCTGATGTTAATCGGGTCTTGATTCGCTTGACGCTGCTG | 2.28 | – | 2.47 | 3.68 | – | –
CCGATTAACATCACGGGATGCCCTGATGTTAATCGGGTCTTGATTCGCTTGACGCTGCTG | 1.03 | – | 5.65 | 3.09 | – | –
CCGATTAACATCACGGGGGGGGCTGATGTTAATCGGGTCTTGATTCGCTTGACGCTGCTG | 4.19 | 5.11 | 4.98 | 4.34 | – | –
CCGATTAACATCAAGGGCATCCCTGATGTTAATCGGGTCTTGATTCGCTTGACGCTGCTG | 1.42 | – | 5.6 | 2.86 | – | –
CCGATTAACATCACGTAAGGGATTGATGTTAATCGGGTCTTGATTCGCTTGACGCTGCTG | – | – | – | 2.43 | – | 1.34
CCGATTAACATCAATCCCCCCCCTGATGTTAATCGGGTCTTGATTCGCTTGACGCTGCTG | 7.49 | 7.2 | 6.09 | 5.2 | – | –
CCGATTAACATCAGGGCATCCCATGATGTTAATCGGGTCTTGATTCGCTTGACGCTGCTG | 1.37 | – | 5.99 | 2.34 | – | –
CCGATTAACATCACCTCCCCCCCTGATGTTAATCGGGTCTTGATTCGCTTGACGCTGCTG | 4.48 | 3.77 | 4.13 | 3.93 | – | –
CCGATTAACATCAGGGGTACACATGATGTTAATCGGGTCTTGATTCGCTTGACGCTGCTG | 1.77 | 4.09 | 1.13 | 1.07 | – | –
CCGATTAACATCAGGGTCTTATATGATGTTAATCGGGTCTTGATTCGCTTGACGCTGCTG | – | – | – | 2.15 | – | 1.26
